# In PubChem BioAssay:
# Active and inactive are the calls of the source.
# Assays:
# [1] = test system: Human papillomavirus type 1a protein E7 (residues 44-93); assay: HPV1a E7 fragment binders on microarrays, primary screen, biochemical, small-molecule microarray, residues 44-93, 635 nm fluorescence (AID 1108); conditions: small-molecule microarray binding, fluorescence 635 nm; higher = more signal;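 note: E7 fragment applied at 1 µg/mL in TBST for 1 h at 4 C; score combines spot fluorescence with its signal to noise ratio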
# [2] = modulators of HCV replicon luciferase signal, primary screen, HCV replication inhibitor project, Huh7 cells, luciferase reporter (AID 1109); conditions: 48 h, higher = more signal;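 note: huh7 hepatoma cells harbouring a luciferase neomycin HCV replicon reporter; luciferase luminescence as measure of HCV replicon replication; test concentration not given here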
# [3] = target: Left-right determination factor 2 (Homo sapiens) (UniProt O00292); assay: LEFTY2 binders on small-molecule microarrays, primary screen, biochemical, small-molecule microarray, 635 nm fluorescence scan (AID 1110); conditions: LEFTY2 binding, higher = more signal
# [4] = target: Calmodulin-1 (Homo sapiens) (UniProt P0DP23); assay: CALM1 binders on microarrays, EGTA buffer, profiling panel, biochemical, small-molecule microarray, Cy5-labelled CALM1 (AID 1111); conditions: Cy5-CALM1 binding fluorescence, higher = more signal;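 note: labelled calmodulin applied in Tris saline Tween buffer holding calcium plus EGTA and DTT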
# [5] = target: Calmodulin-1 (Homo sapiens) (UniProt P0DP23); assay: calcium-bound CALM1 binders on microarrays, profiling panel, artefact control for SMM control-protein annotation, biochemical, small-molecule microarray, Cy5-labelled CALM1, plus calcium (AID 1112); conditions: Cy5-CALM1 binding fluorescence, higher = more signal;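 note: score merges spot fluorescence with signal to noise from triplicate slides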
# [6] = small-molecule microarray binders of probe aWnt5a, primary screen, biochemical, biotinylated probe, 635/667 nm fluorescence (AID 1113); conditions: higher = more signal;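 note: score merges 667 nm fluorescence intensity with signal-to-noise per printed feature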
# [7] = small-molecule microarray binders of probe aShh, primary screen, biochemical, biotinylated probe, 635/667 nm fluorescence (AID 1114); conditions: higher = more signal;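 note: probe is biotin-labelled aShh protein from a stem cell growth factor screen; measures binding of labelled protein to compounds printed on the slide; score merges feature fluorescence at 667 nm with signal-to-noise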
# [8] = small-molecule microarray binders of probe aNog, primary screen, biochemical, biotinylated probe, 635/667 nm fluorescence (AID 1115); conditions: higher = more signal;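 note: probe is biotinylated aNog protein used at 0.15 µg/mL for 1 h at 4 C; z-score combines 667 nm fluorescence of each spot with its signal to noise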
# [9] = target: Torsin-1A-interacting protein 1 (Homo sapiens) (UniProt Q5JTV8); assay: LAP1 binders from COS7 cell lysate, primary screen, small-molecule microarray, 635/667 nm fluorescence (AID 1116); conditions: COS7-hLAP1 lysate binding, 635 nm fluorescence, higher = more signal
# [10] = target: Alpha-bungarotoxin (Bungarus multicinctus) (UniProt P60615); assay: alpha-bungarotoxin binders on microarray, profiling panel, artefact control for SMM control protein annotation, biochemical, small-molecule microarray, Alexa647 label, 635/667 nm fluorescence (AID 1117); conditions: alpha-BTX-A647 binding fluorescence, higher = more signal
# [11] = target: Albumin (Bos taurus) (UniProt P02769); assay: bovine serum albumin binders on microarray, profiling panel, artefact control for SMM control protein annotation, biochemical, small-molecule microarray, Alexa647 label, 635/667 nm fluorescence (AID 1118); conditions: BSA-A647 binding, fluorescence 635 nm, higher = more signal;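 note: score merges 667 nm emission intensity and signal-to-noise per printed compound spot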
# [12] = small-molecule microarray binders of probe aXIP, primary screen, biochemical, NeuroSMM set, 635/667 nm fluorescence (AID 1119); conditions: higher = more signal, called active from +8 up or from −8 down;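 note: probe is the protein aXip251-270 applied at 1 µg/mL to compound-printed slides; binding of probe to printed compounds measured as 667 nm fluorescence plus signal to noise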
# [13] = small-molecule binders of probe aNOTCH3, primary screen, biochemical, small-molecule microarray, 635/667 nm fluorescence (AID 1120); conditions: higher = more signal;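 note: probe is a biotin-tagged antibody raised against NOTCH3 rather than NOTCH3 protein; score merges spot fluorescence near 667 nm with spot signal to noise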
# [14] = small-molecule binders of probe aNOTCH2, primary screen, biochemical, small-molecule microarray, 635/667 nm fluorescence (AID 1121); conditions: higher = more signal;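 note: score merges feature fluorescence read at 667 nm with its signal to noise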
# [15] = target: Carbonic anhydrase 2 (Homo sapiens) (UniProt P00918); assay: CAII small-molecule binders, profiling panel, biochemical, small-molecule microarray, Alexa647-labelled CAII (AID 1122); conditions: CAII-A647 binding fluorescence, higher = more signal
# [16] = COS7 lysate on small-molecule microarray, probe aHis, 635 nm (AID 1123); conditions: COS7 cell lysate, fluorescence, higher = more signal;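 note: z-score combines 667nm fluorescence intensity with signal-to-noise per printed compound spot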
# [17] = compound binding in COS7 lysate, probe aLAP1, primary screen, cell lysate, small-molecule microarray (AID 1124); conditions: probe aLAP1, fluorescence, higher = more signal;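 note: lysate comes from COS7 cells expressing LAP1 and is applied at 0.3 µg/mL; score merges spot fluorescence near 667 nm with signal-to-noise over triplicate slides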
# [18] = test system: Sam68 (KHDRBS1); assay: Sam68 small-molecule binders, primary screen, biochemical, small-molecule microarray, 635 nm fluorescence (AID 1125); conditions: small-molecule microarray binding, higher = more signal;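 note: score merges 667 nm channel intensity with signal to noise over triplicate slides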
# [19] = test system: Chordin-like protein 2 (CHRDL2); assay: CHRDL2 small-molecule binders, primary screen, biochemical, small-molecule microarray, 635 nm fluorescence (AID 1126); conditions: small-molecule microarray binding, fluorescence 635 nm; higher = more signal;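 note: printed compound slides probed with Chrdl2 protein at 4 µg/mL for 1 h at 4 C; score merges 667 nm emission intensity with signal to noise over three replicate slides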
# [20] = target: Concanavalin-A (Canavalia ensiformis) (UniProt P02866); assay: ConA small-molecule binders, primary screen, artefact control for SMM control protein annotation, biochemical, small-molecule microarray, Alexa647 label, 635 nm (AID 1127); conditions: ConA-A647 binding fluorescence, higher = more signal;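 note: z combines 667 nm emission intensity with signal-to-noise across three replicate slides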
# Sequence of Concanavalin-A (Canavalia ensiformis) (P02866 whole entry, looked up): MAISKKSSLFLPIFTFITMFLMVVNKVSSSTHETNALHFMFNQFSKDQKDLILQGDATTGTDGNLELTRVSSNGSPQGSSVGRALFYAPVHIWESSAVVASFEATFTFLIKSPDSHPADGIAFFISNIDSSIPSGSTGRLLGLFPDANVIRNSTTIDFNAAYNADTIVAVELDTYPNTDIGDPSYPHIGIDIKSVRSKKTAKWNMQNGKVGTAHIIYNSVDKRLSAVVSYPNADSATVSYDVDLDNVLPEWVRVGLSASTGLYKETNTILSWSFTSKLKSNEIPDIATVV
# Sequence of Albumin (Bos taurus) (P02769 whole entry, looked up): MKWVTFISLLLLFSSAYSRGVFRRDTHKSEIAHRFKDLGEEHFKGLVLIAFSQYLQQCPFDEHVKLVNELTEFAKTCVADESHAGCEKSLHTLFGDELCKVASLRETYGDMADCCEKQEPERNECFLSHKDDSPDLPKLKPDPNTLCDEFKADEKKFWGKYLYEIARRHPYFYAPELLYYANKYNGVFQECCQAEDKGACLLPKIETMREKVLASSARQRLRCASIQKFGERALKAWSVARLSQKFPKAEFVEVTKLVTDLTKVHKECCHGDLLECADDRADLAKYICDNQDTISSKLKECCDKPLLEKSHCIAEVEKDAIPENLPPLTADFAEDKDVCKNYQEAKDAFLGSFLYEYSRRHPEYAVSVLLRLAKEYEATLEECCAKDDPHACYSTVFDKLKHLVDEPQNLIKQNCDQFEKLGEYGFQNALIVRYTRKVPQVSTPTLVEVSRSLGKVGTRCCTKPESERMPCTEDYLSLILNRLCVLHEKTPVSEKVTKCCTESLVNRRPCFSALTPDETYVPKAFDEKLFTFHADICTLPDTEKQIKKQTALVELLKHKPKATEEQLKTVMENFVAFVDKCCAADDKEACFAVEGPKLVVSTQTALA
# Sequence of Left-right determination factor 2 (Homo sapiens) (O00292 whole entry, looked up): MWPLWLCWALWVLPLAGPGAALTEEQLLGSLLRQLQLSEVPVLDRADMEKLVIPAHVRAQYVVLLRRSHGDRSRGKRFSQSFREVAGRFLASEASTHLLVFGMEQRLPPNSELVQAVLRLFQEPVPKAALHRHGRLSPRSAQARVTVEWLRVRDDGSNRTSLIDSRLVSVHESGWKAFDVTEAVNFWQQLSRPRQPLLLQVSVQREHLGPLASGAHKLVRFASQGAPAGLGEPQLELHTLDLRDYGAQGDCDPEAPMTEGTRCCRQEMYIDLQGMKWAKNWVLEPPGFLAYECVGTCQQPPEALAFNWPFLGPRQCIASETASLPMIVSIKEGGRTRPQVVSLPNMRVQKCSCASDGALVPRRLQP
# Sequence of Torsin-1A-interacting protein 1 (Homo sapiens) (Q5JTV8 whole entry, looked up): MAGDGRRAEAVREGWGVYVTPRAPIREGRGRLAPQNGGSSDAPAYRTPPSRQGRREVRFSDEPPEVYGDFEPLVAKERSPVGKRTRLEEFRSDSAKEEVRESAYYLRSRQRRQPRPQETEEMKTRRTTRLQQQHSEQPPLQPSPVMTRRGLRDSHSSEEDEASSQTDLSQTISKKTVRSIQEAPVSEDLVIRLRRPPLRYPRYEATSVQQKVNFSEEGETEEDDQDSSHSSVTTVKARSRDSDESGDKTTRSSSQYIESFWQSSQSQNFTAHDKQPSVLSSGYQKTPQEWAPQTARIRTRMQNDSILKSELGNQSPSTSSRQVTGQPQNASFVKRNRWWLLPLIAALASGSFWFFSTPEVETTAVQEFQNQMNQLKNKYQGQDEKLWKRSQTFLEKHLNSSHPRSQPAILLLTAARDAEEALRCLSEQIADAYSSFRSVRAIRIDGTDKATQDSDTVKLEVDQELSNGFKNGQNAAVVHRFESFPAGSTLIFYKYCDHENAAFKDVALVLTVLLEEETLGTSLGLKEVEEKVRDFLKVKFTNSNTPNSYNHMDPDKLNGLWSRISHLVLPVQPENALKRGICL
# Sequence of Alpha-bungarotoxin (Bungarus multicinctus) (P60615 whole entry, looked up): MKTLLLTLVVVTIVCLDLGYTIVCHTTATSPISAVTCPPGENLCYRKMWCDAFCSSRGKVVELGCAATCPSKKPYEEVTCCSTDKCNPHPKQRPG
SMILES,composite z-score [1],z-score [2],composite z-score [3],composite z-score [4],composite z-score [5],composite z-score [6],composite z-score [7],composite z-score [8],composite z-score [9],composite z-score [10],composite z-score [11],composite Z-score [12],composite z-score [13],composite z-score [14],composite z-score [15],composite z-score [16],composite z-score [17],composite z-score [18],composite z-score [19],composite z-score [20]
COCCOC(=O)N1C(=O)[C@@]2(c3cc(C#CC4=CCCCC4)ccc31)[C@H](c1ccc(OCCO)cc1)N1[C@H](c3ccccc3)[C@H](c3ccccc3)OC(=O)[C@H]1[C@@H]2C(=O)Nc1nc2ccccc2s1,1.23,-1.87,0.172,1.57,-0.386,-0.001,0.275,-0.45,0.993,0.656,0.539,0.657 (inactive),0.151,-0.0483,0.154,0.999,0.664,1.31,1.29,1.09
C=C(COC)C(=O)CC[C@H](OC(=O)c1cccnc1)c1ccccc1OCCO,0.862,-3.13,0.53,-0.0382,-0.689,-0.0479,-0.138,0.437,1.08,0.443,0.233,0.708 (inactive),0.217,-0.0846,0.286,0.765,0.591,1.32,0.906,0.475
COCCn1c(C(=O)N(C)C)cc2c1C[C@H]1CN(C(=O)c3ccccc3)[C@@](Cc3ccc(F)cc3)(C(=O)OC)[C@@H]21,1.3,-0.285,-0.0863,0.487,0.666,0.0559,0.385,0.873,0.153,0.305,0.985,0.916 (inactive),0.073,0.197,0.859,2.02,-0.0593,0.459,0.194,0.787
C=CCC(OC(C)=O)[C@@H]1[C@@H](N(Cc2cc3ccccc3o2)C(=O)c2cccc3ccccc23)c2cc(OCCCO)ccc2N1C(=O)Cc1ccc2ccccc2c1 (stereo not given in full),0.0073,-0.751,-0.31,0.191,0.223,-0.124,0.0711,-0.366,-0.089,0.474,0.398,0.182 (inactive),0.0496,-0.0928,0.0704,0.256,0.0592,-0.301,0.16,0.106
CCN(CC)c1ccc(N2CC=CC34O[C@@H]5/C=C\CCC(C)OC(=O)C5[C@H]3C(=O)N(CCCCCCO)[C@@H]4C2=O)cc1 (stereo not given in full),-0.27,-0.693,-0.694,-0.423,-0.304,-0.13,-0.223,-0.16,0.891,-1.04,0.362,0.184 (inactive),-0.204,-0.224,0.548,-0.039,-0.458,-0.264,-0.143,-0.285
